{
  "source": "PubChem BioAssay",
  "note": "Activity calls are given as the source filed them.",
  "data": [
    {"tested_on": "not listed separately", "assay": "splicing luciferase reporter signal modulators, primary screen, spliceosome inhibition project, cell-based, HEK293, splice +/- reporter (AID 1101);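 also: HEK293 cells carrying a splicing-competent luciferase reporter gene; test concentration not given here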", "details": "luminescence, 24 h, higher = more signal, called active from +8 up or from −8 down", "values": [
      {"compound": "C[N+](C)(C)CCCC[C@@H]1NC(=O)[C@@H]2C[C@H](C(=O)NCCCCCCN)[C@H](c3cccc(OCCO)c3)N2C1=O", "z-score": "-0.111 (inactive)"},
      {"compound": "COC(=O)[C@@H]1N=C(c2ccc(OCCCO)cc2)O[C@@H]1C", "z-score": "0.04 (inactive)"},
      {"compound": "Cc1ccc(N2C(=O)c3ccccc3[C@@H](C(=O)NCCCN(C)C)[C@@H]2c2ccc(CO)cc2)nc1", "z-score": "-0.556 (inactive)"},
      {"compound": "C#CCN(Cc1ccccc1Br)[C@H](/C=C/c1ccccc1)[C@@H](O)Cc1ccccc1", "z-score": "-1.51 (inactive)"},
      {"compound": "COCCOC(=O)N1C(=O)[C@@]2(c3cc(C#CC4=CCCCC4)ccc31)[C@H](c1ccccc1OCCO)N1[C@H](c3ccccc3)[C@H](c3ccccc3)OC(=O)[C@H]1[C@@H]2C(=O)NC[C@H](O)c1ccccc1", "z-score": "-1.76 (inactive)"},
      {"compound": "NCCCCCCNC(=O)[C@@H]1C[C@@H]2C(=O)N[C@@H](CCCCN)C(=O)N2[C@@H]1c1ccc(O)cc1", "z-score": "-1.48 (inactive)"},
      {"compound": "C=CC[C@]1(C(=O)N2CCOCC2)COC(c2ccc(OCCCO)cc2)=N1", "z-score": "-0.612 (inactive)"},
      {"compound": "COc1ccc(C(=O)Nc2ccc(CN3C(=O)[C@]4(O[C@H](CC(=O)N5Cc6ccccc6C[C@H]5CO)[C@@H]([Si](C)(C)c5ccc(OC)cc5)[C@@H]4C)c4ccccc43)cc2)cc1", "z-score": "-1.18 (inactive)"},
      {"compound": "CCCNC(=O)[C@@H]1c2ccccc2C(=O)N(Cc2ccc(OC(F)(F)F)cc2)[C@H]1c1ccc(CO)cc1", "z-score": "0.0883 (inactive)"}
    ]},
    {"target": "Fibroblast growth factor 10 (Homo sapiens) (UniProt O15520)", "sequence (O15520 whole entry, looked up)": "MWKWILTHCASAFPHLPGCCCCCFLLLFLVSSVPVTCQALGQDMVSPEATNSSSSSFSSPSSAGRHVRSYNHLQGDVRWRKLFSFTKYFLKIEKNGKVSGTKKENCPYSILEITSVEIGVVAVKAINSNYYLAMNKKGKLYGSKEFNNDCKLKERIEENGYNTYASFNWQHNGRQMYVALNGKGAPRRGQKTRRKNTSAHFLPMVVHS", "assay": "FGF10 binders on small-molecule microarrays, primary screen, biochemical, small-molecule microarray, 635 nm fluorescence (AID 1102)", "details": "FGF10 binding, fluorescence 635 nm, higher = more signal", "values": [
      {"compound": "C=CCC(OC(C)=O)[C@@H]1[C@@H](N(Cc2ccc(-c3ccccc3)cc2)C(=O)c2ccc(-c3ccccc3)cc2)c2cc(OCCCO)ccc2N1C(=O)c1ccc2ccccc2c1", "note": "(some centres undefined)", "composite z-score": -0.015},
      {"compound": "CCOC(=O)C[C@H]1[C@H](OC(=O)c2cc3ccccc3oc2=O)[C@@H](NC(=O)c2ccc3ccccc3n2)c2cc(OCCCO)ccc2N1C(=O)Cc1ccc(OC)cc1", "composite z-score": 1.01},
      {"compound": "Cc1ccc(S[C@]2(C(=O)NCC(F)(F)F)CC(=O)N(Cc3cc(C(F)(F)F)cc(C(F)(F)F)c3)[C@@H]2c2ccc(CO)cc2)cc1", "composite z-score": -0.463},
      {"compound": "COC(=O)[C@@]1(Cc2ccc(OC)cc2)[C@H]2c3cc(C(=O)N4CCCC4)n(CCc4c[nH]c5ccc(O)cc45)c3C[C@H]2CN1C(=O)c1ccccc1", "composite z-score": 1.06},
      {"compound": "NC(=O)[C@@]1(Cc2ccccc2)COC(c2ccc(OCCCO)cc2)=N1", "composite z-score": 0.594},
      {"compound": "COCCOC(=O)N1C(=O)[C@@]2(c3cc(C#CCCO)ccc31)[C@H](C(=O)Nc1nc3ccccc3s1)[C@H]1C(=O)O[C@H](c3ccccc3)[C@H](c3ccccc3)N1[C@@H]2c1ccc(O)cc1", "composite z-score": 1.16},
      {"compound": "COc1ccc([Si](C)(C)[C@@H]2[C@@H](CCO)O[C@]3(C(=O)N(Cc4ccccc4)c4ccc(N5CCOC5=O)cc43)[C@H]2C)cc1", "composite z-score": 0.24},
      {"compound": "C=C(/C(=C/C[C@H](OC(C)=O)c1ccc(CO)o1)c1cnc2ccccc2c1)C(C)C", "composite z-score": 1.44},
      {"compound": "COC(=O)[C@@]1(Cc2ccccc2)[C@H]2c3cc(C(=O)N4CCCC4)n(CCc4ccccn4)c3C[C@H]2CN1C(=O)c1ccccc1", "composite z-score": 0.874},
      {"compound": "COCC(=C=CC[C@H](O)c1ccc(OCCO)cc1)CCO", "composite z-score": 0.4},
      {"compound": "CCOC(=O)C1=C[C@@H](C(C)(C)C)N(S(=O)(=O)c2ccc(C)cc2)[C@H]1c1cccc2ccccc12", "composite z-score": 0.242},
      {"compound": "C=CC[C@@]1(C(=O)NCCCOC)N=C(c2ccc(OCCCO)cc2)O[C@@H]1c1ccccc1", "composite z-score": 0.311},
      {"compound": "[N-]=[N+]=Nc1ccccc1C[C@]1(C(=O)NCCN2CCOCC2)COC(c2ccc(OCCCO)cc2)=N1", "composite z-score": 0.318},
      {"compound": "Cc1ccc(F)cc1S(=O)(=O)N[C@@H]1CCN(Cc2ccc(Br)cc2)C1", "composite z-score": 0.69},
      {"compound": "OCCCC1=CC(c2ccc(CN3CCCC3)cc2)N(Cc2cc3c(cc2Br)OCO3)CC1", "note": "(centres undefined)", "composite z-score": 0.477},
      {"compound": "COC(=O)C1=CC(CCCO)=CC(c2ccc(CN3CCCC3)cc2)N(Cc2cccc(OC(F)(F)F)c2)C=C1C(=O)OC", "note": "(centres undefined)", "composite z-score": 0.641},
      {"compound": "CC(CO)N1C(=O)[C@@H]2[C@H]3C(=O)OCC=C[C@H]3OC23C=CCN(Cn2nnc4ccccc42)C(=O)[C@@H]13", "note": "(some centres undefined)", "composite z-score": -0.78},
      {"compound": "CC(C)NC(=O)[C@@]1(c2ccc([N+](=O)[O-])cc2)CC(=O)N(C2CCCCC2)[C@@H]1c1ccc(CO)cc1", "composite z-score": 1.23},
      {"compound": "O=C1CS(=O)(=O)C(c2cccc([N+](=O)[O-])c2)N1c1ccccc1", "note": "(centres undefined)", "composite z-score": 1.03},
      {"compound": "NC(=O)NCC#Cc1ccc2c(c1)[C@]1(C(=O)N2)[C@H](c2ccccc2OCCO)N2[C@H](c3ccccc3)[C@H](c3ccccc3)OC(=O)[C@H]2[C@@H]1C(=O)NC[C@H](O)c1ccccc1", "composite z-score": -0.491},
      {"compound": "CCCC[C@@H](O)C1=C(COc2ccccc2)C[C@H]2C(=O)N(Cc3ccccc3)C(=O)[C@H]2[C@H]1CO", "composite z-score": 0.574},
      {"compound": "COC(=O)[C@@]1(Cc2ccc(F)cc2)[C@H]2c3cc(C(=O)N(C)C)n(Cc4ccc(OC(F)(F)F)cc4)c3C[C@H]2CN1C(=O)c1ccccc1", "composite z-score": 0.251},
      {"compound": "COCCOC(=O)N1C(=O)[C@@]2(c3cc(C#CC4=CCCCC4)ccc31)[C@H](c1ccccc1OCCO)N1[C@H](c3ccccc3)[C@H](c3ccccc3)OC(=O)[C@H]1[C@@H]2C(=O)N1CCN(c2ncccn2)CC1", "composite z-score": 0.751},
      {"compound": "O=C1OCCC=C[C@H]2OC34C=CCN(c5ccc6ccccc6c5)C(=O)[C@H]3N(CCCO)C(=O)[C@@H]4C12", "note": "(some centres undefined)", "composite z-score": -1.62},
      {"compound": "CCCC=C(CCC)[C@@H](NS(=O)(=O)CC12CCC(CC1=O)C2(C)C)c1ccc(C(=O)OC)cc1", "note": "(some centres undefined)", "composite z-score": 0.5},
      {"compound": "CC(C)[Si](C#C[Si](C(C)C)(C(C)C)C(C)C)(O[C@H](c1ccccc1)c1cn(Cc2ccccc2)nn1)C(C)C", "composite z-score": 0.279},
      {"compound": "C[N+](C)(C)CCCC[C@@H]1NC(=O)[C@@H]2C[C@H](C(=O)NCCCCCCN)[C@H](c3cccc(OCCO)c3)N2C1=O", "composite z-score": 0.766},
      {"compound": "COC(=O)[C@@H]1N=C(c2ccc(OCCCO)cc2)O[C@@H]1C", "composite z-score": 0.965},
      {"compound": "Cc1ccc(N2C(=O)c3ccccc3[C@@H](C(=O)NCCCN(C)C)[C@@H]2c2ccc(CO)cc2)nc1", "composite z-score": -0.514},
      {"compound": "C#CCN(Cc1ccccc1Br)[C@H](/C=C/c1ccccc1)[C@@H](O)Cc1ccccc1", "composite z-score": -0.636},
      {"compound": "COCCOC(=O)N1C(=O)[C@@]2(c3cc(C#CC4=CCCCC4)ccc31)[C@H](c1ccccc1OCCO)N1[C@H](c3ccccc3)[C@H](c3ccccc3)OC(=O)[C@H]1[C@@H]2C(=O)NC[C@H](O)c1ccccc1", "composite z-score": 1.19},
      {"compound": "NCCCCCCNC(=O)[C@@H]1C[C@@H]2C(=O)N[C@@H](CCCCN)C(=O)N2[C@@H]1c1ccc(O)cc1", "composite z-score": 0.523},
      {"compound": "C=CC[C@]1(C(=O)N2CCOCC2)COC(c2ccc(OCCCO)cc2)=N1", "composite z-score": 0.66},
      {"compound": "COc1ccc(C(=O)Nc2ccc(CN3C(=O)[C@]4(O[C@H](CC(=O)N5Cc6ccccc6C[C@H]5CO)[C@@H]([Si](C)(C)c5ccc(OC)cc5)[C@@H]4C)c4ccccc43)cc2)cc1", "composite z-score": 1.06},
      {"compound": "CCCNC(=O)[C@@H]1c2ccccc2C(=O)N(Cc2ccc(OC(F)(F)F)cc2)[C@H]1c1ccc(CO)cc1", "composite z-score": 0.402}
    ]}
  ]
}
